Screening data (PubChem)
HTT cytoprotect = protects HTT-Q103 PC12 cells, measured by ATP | PC12 HTT-Q103 induced, cytoprotection, ATP luminescence, 40 h | hit rate 0.14% among 230,000 | AID 1471 | Potency, µM (titrated, usually from 56.4 µM), hits mostly activators; also: nearly all actives have a fitted effect of over 45% in size
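Compounds added alongside 100 nM tebufenozide, which induces toxic Q103 huntingtin exon 1-GFP in stable PC12 cells; surviving cells quantified by luminescent ATP measurement. Medium: phenol red-free DMEM, 5% equine and 5% calf serum.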
CBFb RUNX1 block = blocks binding between human CBF-beta and RUNX1; Potency, µM (highest dose often 59.8 µM), actives largely listed as inhibitors; Q01196+Q13951; 230,000 tested, under 10 active; AlphaScreen CBFb-His/RUNX1-biotin binding, biochemical; AID 1477
Target sequence (Q01196 whole entry, looked up): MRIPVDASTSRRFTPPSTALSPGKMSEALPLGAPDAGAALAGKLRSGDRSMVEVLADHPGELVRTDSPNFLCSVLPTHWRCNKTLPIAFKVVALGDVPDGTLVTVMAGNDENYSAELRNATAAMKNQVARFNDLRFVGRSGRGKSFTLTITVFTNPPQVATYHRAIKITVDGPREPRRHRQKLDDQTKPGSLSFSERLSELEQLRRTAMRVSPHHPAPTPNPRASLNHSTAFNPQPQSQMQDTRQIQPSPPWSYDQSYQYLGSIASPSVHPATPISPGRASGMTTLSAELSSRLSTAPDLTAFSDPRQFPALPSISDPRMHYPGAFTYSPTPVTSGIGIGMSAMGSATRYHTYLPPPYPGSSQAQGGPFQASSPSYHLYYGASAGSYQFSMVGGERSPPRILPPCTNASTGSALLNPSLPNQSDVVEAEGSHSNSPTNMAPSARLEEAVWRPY
Target sequence (Q13951 whole entry, looked up): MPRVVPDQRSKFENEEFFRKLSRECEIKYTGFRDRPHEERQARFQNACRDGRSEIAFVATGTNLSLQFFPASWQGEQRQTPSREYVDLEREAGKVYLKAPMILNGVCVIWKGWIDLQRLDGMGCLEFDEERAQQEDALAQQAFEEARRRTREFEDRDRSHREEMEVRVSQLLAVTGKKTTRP
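Compounds were screened at multiple concentrations against a preformed CBF-beta(His)/RUNX1(biotin) complex (30 nM of each) for 15 min at room temperature, followed by 90 min with nickel and streptavidin beads and AlphaScreen reading.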
HPGD block = HPGD (human) dehydrogenase inhibition | P15428 | purified HPGD, NADH fluorescence kinetic, PGE2 substrate | Potency, µM, most hits filed as inhibitors | AID 894 | hit rate 4.3% among 150,000; active = well fitted inhibition curve with a large enough effect, not every such curve was filed as active; inconclusive = small, poorly fitted or top-dose-only effect, or another doubt; inactive = no such curve, though single readings can be large or run the other way
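20 nM HPGD preincubated 15 min at room temperature with compound in 50 mM Tris-HCl pH 8, 0.01% Tween 20. Started with 1 mM NAD+ and 30 uM prostaglandin E2; NADH fluorescence (360/450 nm) read 5 times over 30-s intervals, last minus first.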
HTT aggregate = mutant huntingtin aggregation inhibition; Potency, µM (doses to about 46.1 µM), usual class: inhibitors; PC12 HttQ103-GFP aggregates, Acumen cytometry, 40 h; hit rate 1.1% among 220,000; also: nearly all actives have a fitted effect of over 60% in size
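Steps: seed 1500 PC12 HTTQ103-GFP cells/well; add tebufenozide, 100 nM final; add compound titration; add ATPLite reagent; quantify GFP aggregates by laser scanning cytometry.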
KDM4E inh = inhibitors of human JMJD2E histone demethylase; JMJD2E catalytic domain, FDH-coupled NADH fluorescence (FDH is formaldehyde dehydrogenase); Potency, µM (titrated, usually from 57.1 µM), usual class: inhibitors; hit rate 1.6% among 230,000; active = well fitted inhibition curve with a large enough effect, not every such curve was filed as active; inconclusive = small, poorly fitted or top-dose-only effect, or another doubt; inactive = no such curve, though single readings can be large or run the other way; also: nearly all actives have a fitted effect of over 50% in size
ALDH1A1 inh = blocks purified human ALDH1A1 activity; P00352; Potency, µM (doses to about 75.3 µM), actives largely listed as inhibitors; Purified ALDH1A1, NADH fluorescence, propionaldehyde substrate; hit rate 7.3% among 220,000; AID 1030; active = well fitted inhibition curve with a large enough effect, not every such curve was filed as active; inconclusive = small, poorly fitted or top-dose-only effect, or another doubt; inactive = no such curve, though single readings can be large or run the other way
A number is an active result; i = inactive; ? = inconclusive; nt = no result shown; ! = a repeat was not active; [ ] = another dose, or the depositor's remark. Only some compounds are listed: those with a hit (about 9.8% of all), similar ones and a draw of the others. Unless noted, calls follow the shape of the dose curve; as a rule, active = well fitted curve in the direction sought with a large enough effect; inconclusive = small, poorly fitted or top-dose-only effect, or another doubt; inactive = no such curve, though single readings can be large; an effect the other way counts as inactive or inconclusive.

SMILES	HTT cytoprotect	CBFb RUNX1 block	HPGD block	HTT aggregate	KDM4E inh	ALDH1A1 inh
C=CCn1c(SCC(=O)N2CCOCC2)nc2scc(-c3ccco3)c2c1=O	i	i	i	i	i	18µM
COC(=O)c1ccccc1NCCO	i[10 µM]	i	nt	i[9.22 µM]	?	nt
COc1ccc(S(=O)(=O)N2CCCN(CC(=O)C(C)(C)C)CC2)cc1	i	i	i	i	i	20µM
COc1ccc2c(c1)O[C@H](c1ccc3c(c1)OCO3)[C@@H](OC(=O)NS(=O)(=O)c1ccc(F)cc1)C2=O	i	i	i	nt	i	i
O=C(c1csnn1)N1CCC2(CC1)CCN(c1cccc(-c3ccccc3)c1)CC2	i	nt	i	nt	nt	i
C=CCSc1nnc(-c2cc3c(s2)-c2ccccc2CC3)o1	i[10 µM]	?	?	i	?	?
O=C(N/N=C/c1c(O)ccc2ccccc12)c1ccc[n+](CCO)c1	i	?	nt	i	31.6µM	i
CCC(=O)c1ccc(N2CCN(C(=O)c3ccccc3F)CC2)c(F)c1	i	i	nt	i	i	14.1µM
Cc1nnc(SC2CC(=O)N(c3ccccc3)C2=O)s1 (stereo not drawn)	i[1.9 µM]	i	13µM	?	i	0.71µM
O=[N+]([O-])c1nn(-c2ccc3c(c2)OCCO3)n(O)c1=NCc1ccc(F)cc1	i[10 µM]	i	20µM	i	i	i
Oc1ccc(/C=N/NC(=S)Nc2cccnc2)c(O)c1	i[10 µM]	nt	?	?	28µM	i
c1ccc(Cc2nn3c(COc4ccccc4)nnc3s2)cc1	i[10 µM]	i	10µM	i	i	5µM
CS(=O)(=O)N1CCN(C(=S)NCc2ccc(Cl)cc2)CC1	i	i	nt	i	i	i
Cc1ccc(C)c(S(=O)(=O)Nc2ccc(O)cc2)c1	i	i	i	i	i	?
CC(C)COC(=O)C1[C@H]2C(=O)N(Cc3cccs3)C[C@]23C=C[C@H]1O3 (stereo partly drawn)	i[0.074 µM]	i	i	i	i	i
Cc1cc(C)nc(Sc2ncnc(N)c2[N+](=O)[O-])n1	i[10 µM]	i	nt	10µM	i	i
Cc1ccc(Nc2nnc(SCC(=O)Nc3cccc(S(=O)(=O)N4CCCCC4)c3)s2)cc1	i[10 µM]	i	i	i	i	i
COC(=O)CN(C)C1CC(=O)N(c2ccc(Cl)cc2)C1=O (stereo not drawn)	i	i	i	i	i	3.16µM
Cc1ccccc1NC(=O)c1cc(S(=O)(=O)N2CCCCC2)cs1	i	i	i	i	i	?
O=C(Nc1ccncc1)Nc1ccc(F)cc1F	i[1.9 µM]	i	i	35.5µM	i	i
COC(=O)N[C@H](c1ccccc1)[C@@]1(C)C[C@@H]1[C@@H](C)C(=O)Nc1ccc2ccccc2c1	i	i	i	nt	i	7.94µM
CCN(CC)c1ccc(S(=O)(=O)N2CCOCC2)cc1NC(=O)CN1CCc2ccccc2C1	i	i	nt	i[9.22 µM]	i	?
Nc1nc(SCC(=O)c2cc3ccccc3o2)n[nH]1	?	i	nt	i[9.22 µM]	i	i
CCOn1c(=O)c(-c2cccc3ccccc23)[n+]([O-])c2ccccc21	i	i	nt	i[9.22 µM]	i	22µM
CCOc1ccc(-n2c(SCC(=O)c3c(N)n(C)c(=O)n(C)c3=O)nnc2-c2cccnc2)cc1	nt	i	i	i	i	i
SMILES	HTT cytoprotect	CBFb RUNX1 block	HPGD block	HTT aggregate	KDM4E inh	ALDH1A1 inh
Cc1cccc(-n2c(-c3ccoc3C)n[nH]c2=S)c1	i[10 µM]	i	25µM	?	i	i
COc1ccc(N=CC2=C(O)CC(C)(C)CC2=O)cc1	i	i	i	i	i	7.9µM
O=C(Cc1cccs1)N/N=C/c1ccccc1	i[10 µM]	i	nt	i[9.22 µM]	i	nt
Cc1cccc2c1c1ccc3c(c1n2C)C(=O)C=CC3=O	i[10 µM]	i	nt	i[9.22 µM]	i	0.32µM
O=C1NC(=O)/C(=C\c2cn(Cc3ccccc3F)c3ccccc23)N1	i	i	nt	i	i	14µM
CCN(CC)S(=O)(=O)c1ccc(NC(=O)COC(=O)CCc2cc(OC)c(OC)c(OC)c2)cc1	i[1.9 µM]	i	i	i	i	2.5µM
COCCCNC(=S)Nc1ccccc1[N+](=O)[O-]	i[10 µM]	i	nt	?	i	22.4µM
C=CCn1c(SCC(N)=O)nnc1-c1ccccc1O	i	i	nt	i	i	i
C=CCOC(=O)N[C@H](/C(C(=O)OC)=C(\C)NCc1ccccc1)c1cccc(C(F)(F)F)c1	?	i	i	nt	i	i
CN(C)S(=O)(=O)c1ccc(Cl)c(C(=O)OCC(=O)NC(=O)c2cccn2C)c1	i[10 µM]	i	i	i	i	i
COc1ccc2nccnc2c1[N+](=O)[O-]	i[10 µM]	i	nt	i[9.22 µM]	i	nt
COc1ccc(OC)c(-c2c3cc(O)c(=O)cc-3oc3cc(O)c(O)cc23)c1	nt	nt	14µM	5µM	11µM	?
CC(=O)N1CCc2cc(S(=O)(=O)CCC(=O)N3CCN(C(=O)c4ccco4)CC3)ccc21	i[10 µM]	i	i	i	i	32µM
CC(=O)Nc1ccc(N(C(=O)CNC(=O)c2ccco2)C(C(=O)NCC2CCCO2)c2ccccc2)cc1 (stereo not drawn)	i[10 µM]	i	nt	i[9.22 µM]	i	i
COc1ccc(S(=O)(=O)Nc2ccccc2C)cc1C(=O)N1CCOCC1	i[10 µM]	i	nt	i[9.22 µM]	i	10µM
O=C(O)c1ccc(N2C(=O)c3cccc4c(C(=O)O)ccc(c34)C2=O)cc1	nt	?	nt	i	28.2µM	i
Nc1nc(NC(=O)c2ccccc2)nn1-c1ccccc1	nt	i	i	i	i	i
CC(=O)c1ccc2c3c(ccc(O)c13)CC2	i[10 µM]	?	14µM	i	i	?
O=C(NC(=S)Nc1ccccc1N1CCOCC1)c1cccs1	i[10 µM]	i	i	?	?	39.8µM
CN(C)/C=C/C(=O)c1nn(-c2ccc(F)cc2)ccc1=O	i[10 µM]	i	nt	i[9.22 µM]	i	i
Cc1cc([N+](=O)[O-])cc2c1NC(=O)C2(O)N1CCOCC1 (stereo not drawn)	i	i	nt	i	i	?
CCOC(=O)c1cc2c(ccn2-c2ccc(F)cc2)n1CC(=O)N(CC)CC	i[10 µM]	i	nt	i[9.22 µM]	?	?
Cc1cc(C(=O)Nc2ncc(C)s2)c2ccccc2n1	i[10 µM]	i	nt	i	i	?
CCOC(=O)/C(C#N)=C\c1cn(C)c2ccccc12	i[10 µM]	i	nt	i[9.22 µM]	i	i
CC1CCCC(NC(=O)COC(=O)c2ccc(N(C)C)cc2)C1C (stereo not drawn)	i	i	?	?	i	i
